Screens as filed in PubChem BioAssay.
Sampled rows, rich in hits. Any-hit rate of the full collection: about 0.92%.
TbPYK inhibitor: blocks Trypanosoma brucei pyruvate kinase; 410,000 compounds, 0.12% hits; TbPYK enzyme, Kinase-Glo Plus ATP luminescence, 45 min; Potency, µM (highest dose often 76.8 µM), for the others: at the highest dose activity, negative = inhibition, most hits filed as inhibitors; further: on the % scale 0 is the no-effect control and ±100 the full control effect; nearly all actives have a fitted effect of over 50% in size
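Readout: single end-point luminescence (Kinase-Glo Plus, 10 min). Reaction conditions were TbPYK/substrate plus 130 uM ADP, 45 min at RT, pH 7.2 TEA buffer. No-enzyme wells served as controls, and data were normalized before concentration-response fitting.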
NS1 inh: inhibitors of influenza NS1 protein function. Potency, µM (series often up to 46.1 µM), inactives show at the highest dose activity, positive = more growth. 270,000 compounds, 0.4% hits; calls by dose curve; further: actives are rising curves; nearly all actives have a fitted effect of over 50% in size
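OD600 was taken as the measure of yeast growth restored by compound in an NS1-expressing S. cerevisiae strain. Cells had been washed out of glucose medium and diluted 1:100 into galactose -URA medium, pH 6.0.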
RE007 growth inh: less growth of the S. pombe RE007 Vpr strain | S. pombe RE007 Vpr strain, BacTiter-Glo ATP luminescence, 24 h | Potency, µM (top dose mostly 92.2 µM), without a hit: top-dose activity change, negative = less growth, actives largely listed as inhibitors | 360,000 compounds, 0.21% hits | AID 651644; active means well fitted falling curve with a large enough effect; inconclusive means small, poorly fitted or top-dose-only effect; inactive means no such curve, though single readings can be large or run the other way; further: on the % scale 0 is the no-effect control and ±100 the full control effect; nearly all actives have a fitted effect of over 50% in size
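Fission yeast strain RE007, carrying one chromosomally integrated HIV-1 vpr copy, was seeded at OD 0.01 in PMG+AL medium with 23 nL pinned compound. After 24 h at 30 °C and 99% humidity, viability was read by BacTiter-Glo luminescence.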
AMA1-RON2 inh: disrupts binding of P. falciparum AMA1 to RON2; Potency, µM (highest dose often 58.2 µM), inactives show at the top dose activity change, negative = inhibition, hits mostly inhibitors; AlphaScreen AMA1-biotinylated RON2 peptide binding; 360,000 compounds, 0.2% hits;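 further: 0% = vehicle wells and -100% = peptide control; nearly all actives have a fitted effect of over 45% in size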
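AMA1 (3D7) with his tag at 25 nM final met compounds first, then biotinylated RON2 peptide at 25 nM; detection used donor plus acceptor beads, 10 µg/mL apiece, read by AlphaScreen after 30 min at room temperature.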
LmPK inh: inhibitors of Leishmania mexicana pyruvate kinase | Q27686 | purified LmPK, Kinase-Glo ATP luminescence, 1 h | Potency, µM (top dose mostly 57.5 µM), for the others: top-dose activity change, negative = inhibition, usual class: inhibitors | 290,000 compounds, 0.37% hits | AID 1721; further: on the % scale 0 is the no-effect control and ±100 the full control effect
Target sequence (Q27686 whole entry, looked up): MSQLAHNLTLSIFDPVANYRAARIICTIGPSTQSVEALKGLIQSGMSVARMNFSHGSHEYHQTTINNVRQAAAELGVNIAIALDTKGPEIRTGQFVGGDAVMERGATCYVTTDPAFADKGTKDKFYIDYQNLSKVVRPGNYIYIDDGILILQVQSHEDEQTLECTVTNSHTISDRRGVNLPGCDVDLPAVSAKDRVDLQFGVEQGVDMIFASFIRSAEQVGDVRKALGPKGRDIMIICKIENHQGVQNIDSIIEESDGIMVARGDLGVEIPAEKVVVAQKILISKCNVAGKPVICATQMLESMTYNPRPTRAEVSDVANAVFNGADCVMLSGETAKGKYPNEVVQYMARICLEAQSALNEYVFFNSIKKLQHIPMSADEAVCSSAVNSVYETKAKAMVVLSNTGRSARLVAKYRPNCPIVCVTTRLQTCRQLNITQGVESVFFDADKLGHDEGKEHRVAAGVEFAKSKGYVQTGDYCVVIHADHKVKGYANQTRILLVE
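ATP generated from ADP (0.1 mM) and PEP (0.5 mM) by 0.1 nM LmPK over 1 h at room temperature (pH 7.2 imidazole buffer) was detected by coupled luciferase luminescence. Values were normalized to uninhibited and no-enzyme wells.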
An asterisk follows results filed as active; ? = inconclusive; · = no result shown; [ ] = remark or other dose. Unless noted, the call rests on the fitted dose curve; in most records, active means well fitted curve in the direction sought with a large enough effect; inconclusive means small, poorly fitted or top-dose-only effect, or another doubt; inactive means no such curve, though single readings can be large; an effect the other way counts as inactive or inconclusive. Potency means the concentration at half of the fitted maximal effect.

SMILES | TbPYK inhibitor | NS1 inh | RE007 growth inh | AMA1-RON2 inh | LmPK inh
Cc1ccccc1-c1cc2nc(NCc3ccccc3)n(C)c(=O)c2s1 | 3% | · | 7% | 0% | ·
CC#CCN1c2ccccc2[C@]23C[C@@H](C(=O)OC)N(S(=O)(=O)c4ccc(C(F)(F)F)cc4)C2=NC(C(=O)OC)=C(C(=O)OC)[C@H]13 | · | · | · | · | 4%[11.5 µM]
Cc1nc(-c2ccc(F)cc2)sc1CCNC(=O)c1ccccc1C(F)(F)F | 3% | · | · | · | ·
CCC(=O)OC1CCC2C3CCc4cc(O)ccc4C3CCC12C (stereo unspecified) | 0% | · | · | · | ·
CCn1c(C)nc2cc(C(=O)NNC(=O)c3ccc(C)cc3)ccc21 | ? | · | -19% | 1% | ·
COC(=O)C1CCN(C2CC(=O)N(c3cc(C)cc(C)c3)C2=O)CC1 (stereo unspecified) | 3% | · | 35µM* | 3% | 2%
COc1cccc(C(=O)Nc2cccc(OCC(=O)O)c2)c1 | -19% | -2% | -11% | 3% | 35µM*
COC(=O)C1=C(C(=O)OC)[C@@H]2N(C)c3ccc(OC)cc3[C@@]23C[C@@H](C(=O)OC)N(S(=O)(=O)c2ccc4c(c2)OCCN4C)C3=N1 | · | · | · | · | -6%[11.5 µM]
S=c1[nH]nc(C2CCCCC2)n1/N=C/c1cccc(Br)c1 | -12% | 1% | 5% | 44% | 1%
COc1cc(/C=N/n2c(C3CCCCC3)n[nH]c2=S)cc(Br)c1O | 7.9µM* | 9% | 4% | 88% | -26%
COc1cccc(NC(=O)Nc2cccs2)c1 | -16% | 17% | -15% | 24% | 2%
Cc1sc2ccc3sccc3c2[n+]1C | 8.9µM* | 5% | 2% | 9% | 1%
CCCCc1nc2c(c3c1C[C@H](C)OC3)CN(C(=O)C1CC1)CC2 | · | · | · | · | -3%[11.5 µM]
CCN(CC)c1ccc(Nc2nc(-c3cccnc3)cs2)cc1 | 6% | -2% | 29% | 28µM* | -2%
CC(C)(C)c1cc(C(C)(C)C)c(NC(=O)c2c[nH]c3ccccc3c2=O)cc1O | 0% | · | · | · | ·
CN=c1nc(-c2ccccc2)n(-c2ccccc2)s1 | 7.9µM* | -20% | -2% | -16% | ·
CC(C)=CCc1c(O)ccc(C(=O)Cc2ccccc2)c1O | 0% | -167% | 35µM* | -2% | 3%
Cc1cc(C)c(S(=O)(=O)NCC23C=CC(O2)C2C(=O)N(c4ccccc4)C(=O)C23)c(C)c1 (stereo unspecified) | -20% | -103% | 22µM* | -11% | 3%
c1ccc(SSc2ccccn2)nc1 | ? | · | 45µM* | 33% | ·
CCOCCCNC(=O)c1ccc2c(=O)n(CCc3ccc(OC)c(OC)c3)c(=O)[nH]c2c1 | 1% | · | · | · | ·
Fc1ccc(-n2nnc(-c3nccs3)n2)cc1 | -20% | -5% | ? | 3% | 14µM*
CCC(=O)Nc1sc2c(c1C(N)=O)CCC2 | -5% | -19% | 6% | 2% | 3%
CCN(C(=O)COC(=O)c1[nH]c(C)c(C(C)=O)c1C)C1CCS(=O)(=O)C1 (stereo unspecified) | 4% | 3% | 12% | -5% | 0%
CN(c1cc2c(c3c1ccn3C)C1CCC2C1)C1CCCCC1 (stereo unspecified) | -3% | · | ? | 16µM* | ·
CC(=O)OC1C(=O)OCC23CCC4(C)OC4C2OC2CC(OC(=O)C=CC=CC(=O)OCCC1C)C3(C)C21CO1 (stereo unspecified) | 0% | · | 5.6µM* | -8% | ·
CCN1/C(=C\C=C\C2=[N+](CC)c3ccccc3C2(C)C)C(C)(C)c2ccccc21 | ? | -41% | ? | 14µM* | 10µM*
Oc1cc(O)c2c(c1)O[C@H](c1ccc(O)c(O)c1)[C@@H](O)[C@@H]2c1c(O)cc(O)c2c1O[C@@H](c1ccc(O)c(O)c1)[C@H](O)C2 | · | -3% | · | · | ·
CN1CCN(c2ccc(CNC(=O)c3cccc4c(-c5ccc(F)c(F)c5)coc34)cc2)CC1 | -9% | · | -17% | 14µM* | ·
CN1CCC[C@H](C(=O)OCC(=O)[C@]2(O)CC[C@@H]3[C@H]4CCC5=CC(=O)CC[C@@]5(C)[C@H]4[C@@H](O)C[C@]32C)C1 | · | -6% | · | · | ·
O=[N+]([O-])c1cc([N+](=O)[O-])c2oc(-c3ccccc3)c(Br)c2c1O | 10% | -65% | 28µM* | 0% | -7%
